Laboratory results as given in the supplement of paper PMC3898565.
Structures can show the parent of a compound that is named as a salt. ± gives the uncertainty stated by the source.

System: U87
Test: cell viability relative to vehicle control; higher = less growth inhibition (less active)
Settings: 10 µM; 72 h
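Note: viable cell number estimated from Alamar Blue fluorescence read at 560/90, part of a single-dose primary screen of an FDA-approved drug library.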

SMILES | cell viability [%]
O=C(O)C(Cl)Cl | 101 ± 1.6
CC[C@]1(O)CC[C@H]2[C@@H]3CCC4=CCCC[C@@H]4[C@H]3CC[C@@]21C [Ethylestrenol] | 101.7 ± 0.91
CC(O)(CS(=O)(=O)c1ccc(F)cc1)C(=O)Nc1ccc(C#N)c(C(F)(F)F)c1 (stereo not given) | 103 ± 1.5
NC1=NC(=O)C(c2ccccc2)O1 (stereo not given) [Pemoline] | 102.8 ± 0.87
COC(=O)N1CCN(C(=O)Cc2ccc(Cl)c(Cl)c2)C(CN2CCCC2)C1 (stereo not given) | 105 ± 2.6
N=C(NCc1ccc(Cl)cc1)SCCCc1c[nH]cn1 [Clobenpropit] | 102 ± 1.4
CC[C@@H](C(N)=O)N1CCCC1=O | 110 ± 12
CCCN1C[C@H](CSC)C[C@@H]2c3cccc4[nH]cc(c34)C[C@H]21 [Pergolide] | 109.4 ± 1
COc1ccc2[nH]cc(CCN)c2c1 [5-Methoxytryptamine] | 109 ± 1.3
NCCc1ccccn1 | 104 ± 1.4
C[C@]12Cc3c[nH]nc3C[C@@H]1CC[C@@H]1[C@@H]2CC[C@@]2(C)[C@H]1CC[C@]2(C)O [Stanozolol] | 107 ± 2.4
O=C1CN=C(c2ccccc2)c2cc([N+](=O)[O-])ccc2N1 [Nitrazepam] | 103.3 ± 0.55
c1cncc([C@@H]2CCCN2)c1 [Nornicotine] | 111 ± 3.4
OC1CCCCC1N1CCC(c2ccccc2)CC1 (stereo not given) | 95 ± 2.2
C=C1C[C@@H]2[C@H](CC[C@]3(C)C(=O)CC[C@@H]23)[C@@]2(C)C=CC(=O)C=C12 | 107 ± 2.5
COc1ccc2c(c1)[C@]13CCCC[C@@H]1[C@H](C2)N(C)CC3 [d-3-Methoxy-N-methylmorphinan hydrobromide] | 103 ± 1.2
CNC(=O)Oc1ccc2c(c1)[C@]1(C)CCN(C)[C@@H]1N2C [Physostigmine] | 93 ± 1.4
C#CCN(C)[C@H](C)Cc1ccccc1 [Selegiline] | 103 ± 1.2

SMILES | cell viability [%]
CS(=O)(=O)Nc1ccc(Cc2noc(-c3ccc4[nH]cc(CCN)c4c3)n2)cc1 | 106 ± 1.2
CCCCC/C=C\C/C=C\C/C=C\C/C=C\CCCC(=O)Nc1ccc(O)cc1 | 100.5 ± 0.91
CN1C(=O)CN=C(c2ccccc2)c2cc([N+](=O)[O-])ccc21 [Nimetazepam] | 108 ± 2.6
CC(C)CC(N(C)C)C1(c2ccc(Cl)cc2)CCC1 (stereo not given) [Sibutramine] | 111.8 ± 0.39
C[C@]12CC[C@H](O)CC1=CC[C@@H]1[C@@H]2CC[C@]2(C)C(=O)CC[C@@H]12 | 116 ± 9.3
c1ccc(Cn2ccnc2)cc1 | 105 ± 1.2
C[C@]12CC[C@H]3[C@@H](CCC4=CC(=O)CC[C@@H]43)[C@@H]1CC[C@@H]2O [Nandrolone] | 101.5 ± 0.8
COc1cccc(C2(O)CCCCC2CN(C)C)c1 (stereo not given) [Tramadol] | 102 ± 2.1
CN1CC[C@]23CCCC[C@H]2[C@H]1Cc1ccc(O)cc13 | 101.4 ± 0.14
COc1cc(N)c(Cl)cc1C(=O)NC1CN2CCC1CC2 (stereo not given) [Zacopride] | 101.7 ± 0.79
c1ccc2c(c1)Nc1ccccc1S2 | 110.5 ± 0.17
CC(C)[C@]12O[C@H]1[C@@H]1O[C@]13[C@]1(O[C@H]1C[C@H]1C4=C(CC[C@@]13C)C(=O)OC4)[C@@H]2O | 26.3 ± 2.5
O=C1Nc2ccc(Cl)cc2C(c2ccccc2Cl)=NC1O (stereo not given) [Lorazepam] | 105.6 ± 0.26
CN1C(=O)COc2c(C(=O)NC3CN4CCC3CC4)cc(Cl)cc21 (stereo not given) [Azasetron] | 103 ± 1.1
c1ccc2c3c([nH]c2c1)CNCC3 | 104 ± 1.1
Cc1ncc2n1-c1ccc(Cl)cc1C(c1ccccc1F)=NC2 | 102.2 ± 0.87
C=C(C)[C@@H]1[C@H]2OC(=O)[C@@H]1[C@]1(O)C[C@H]3O[C@]34C(=O)O[C@H]2[C@]14C.CC(C)(O)[C@@H]1[C@H]2OC(=O)[C@@H]1[C@]1(O)C[C@H]3O[C@]34C(=O)O[C@H]2[C@]14C [Picrotin - Picrotoxinin] | 105 ± 1.3
